Bioassay records deposited in PubChem BioAssay by National Center for Advancing Translational Sciences (NCATS).
KB-3-1 tox: qHTS assay for MDR1-selective chemotherapeutics: Primary screen using the parental adenocarcinoma cell KB-3-1. KB-3-1 viability, CellTiter-Glo ATP luminescence, 72 h. Potency, µM (top dose mostly 46.1 µM), actives largely listed as cytotoxic. actives 1.4% (n = 400,000). AID 1347075, 2019; further: potency means the concentration at half of the fitted maximal effect; on the % scale 0 is the no-effect control and ±100 the full control effect; nearly all actives have a fitted effect of over 60% in size
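Cells are dispensed, compounds pinned in, plates held at 37 °C for 72 h, then CellTiter-Glo is added and luminescence read after 10 minutes. Cell line: parental KB-3-1 in phenol-red-free DMEM, 10% FBS.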
SW480 rerep: A quantitative high throughput screen for small molecules that induce DNA re-replication in SW480 colon adenocarcinoma cells | SW480 DNA re-replication, Hoechst DNA content imaging, 48 h | Potency, µM (titrated, usually from 46.1 µM), without a hit: at the top dose re-replication activation, most hits filed as activators | actives 1.8% (n = 340,000) | AID 624297, 2012; further: potency means the concentration at half of the fitted maximal effect; % of control where 0% means no effect; nearly all actives have a fitted effect of over 55% in size
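Readout is total intensity of Hoechst-stained nuclei, excited at 405 nm and collected at 500-530 nm. Compound treatment lasted 48 hr at 37 C in 5% CO2 before staining.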
KB-V1 cytotox: qHTS assay for MDR1-selective chemotherapeutics: Primary screen using the drug-selected MDR subline cells KB-V1 | KB-V1 MDR cells viability, CellTiter-Glo, 72 h | Potency, µM (doses to about 46.1 µM), usual class: cytotoxic | actives 3.4% (n = 400,000); further: potency means the concentration at half of the fitted maximal effect; on the % scale 0 is the no-effect control and ±100 the full control effect; nearly all actives have a fitted effect of over 60% in size
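Cells of the MDR subline KB-V1 are plated, dosed with compound at multiple concentrations, and incubated 72 h at 37 degrees C; CellTiter-Glo is then added and luminescence read after 10 min.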
MCF10A rereplic: A quantitative high throughput screen for small molecules that induce DNA re-replication in MCF 10a normal breast cells; actives 2.9% (n = 350,000); Potency, µM (top dose mostly 46.1 µM), for the others: at the top dose activity, positive = re-replication, actives largely listed as activators; MCF 10A DNA re-replication, Hoechst nuclear intensity, 48 h; further: potency means the concentration at half of the fitted maximal effect; % of control where 0% means no effect; nearly all actives have a fitted effect of over 50% in size
hERG WT inh: qHTS for Inhibitors of KCHN2 3.1: Wildtype qHTS. Voltage-gated inwardly rectifying potassium channel KCNH2 (Homo sapiens), Q12809. U2OS, BacMam KCNH2, thallium flux FluxOr; active compounds read low. activity change, % at 1.84 µM. actives 0.37% (n = 340,000). AID 720551, 2013;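 active means maximum activity change below -70%; inconclusive means maximum activity change between -70% and -50%; inactive means maximum activity change above -50%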; further: on the % scale 0 is the no-effect control and ±100 the full control effect
Target sequence (Q12809 whole entry, looked up): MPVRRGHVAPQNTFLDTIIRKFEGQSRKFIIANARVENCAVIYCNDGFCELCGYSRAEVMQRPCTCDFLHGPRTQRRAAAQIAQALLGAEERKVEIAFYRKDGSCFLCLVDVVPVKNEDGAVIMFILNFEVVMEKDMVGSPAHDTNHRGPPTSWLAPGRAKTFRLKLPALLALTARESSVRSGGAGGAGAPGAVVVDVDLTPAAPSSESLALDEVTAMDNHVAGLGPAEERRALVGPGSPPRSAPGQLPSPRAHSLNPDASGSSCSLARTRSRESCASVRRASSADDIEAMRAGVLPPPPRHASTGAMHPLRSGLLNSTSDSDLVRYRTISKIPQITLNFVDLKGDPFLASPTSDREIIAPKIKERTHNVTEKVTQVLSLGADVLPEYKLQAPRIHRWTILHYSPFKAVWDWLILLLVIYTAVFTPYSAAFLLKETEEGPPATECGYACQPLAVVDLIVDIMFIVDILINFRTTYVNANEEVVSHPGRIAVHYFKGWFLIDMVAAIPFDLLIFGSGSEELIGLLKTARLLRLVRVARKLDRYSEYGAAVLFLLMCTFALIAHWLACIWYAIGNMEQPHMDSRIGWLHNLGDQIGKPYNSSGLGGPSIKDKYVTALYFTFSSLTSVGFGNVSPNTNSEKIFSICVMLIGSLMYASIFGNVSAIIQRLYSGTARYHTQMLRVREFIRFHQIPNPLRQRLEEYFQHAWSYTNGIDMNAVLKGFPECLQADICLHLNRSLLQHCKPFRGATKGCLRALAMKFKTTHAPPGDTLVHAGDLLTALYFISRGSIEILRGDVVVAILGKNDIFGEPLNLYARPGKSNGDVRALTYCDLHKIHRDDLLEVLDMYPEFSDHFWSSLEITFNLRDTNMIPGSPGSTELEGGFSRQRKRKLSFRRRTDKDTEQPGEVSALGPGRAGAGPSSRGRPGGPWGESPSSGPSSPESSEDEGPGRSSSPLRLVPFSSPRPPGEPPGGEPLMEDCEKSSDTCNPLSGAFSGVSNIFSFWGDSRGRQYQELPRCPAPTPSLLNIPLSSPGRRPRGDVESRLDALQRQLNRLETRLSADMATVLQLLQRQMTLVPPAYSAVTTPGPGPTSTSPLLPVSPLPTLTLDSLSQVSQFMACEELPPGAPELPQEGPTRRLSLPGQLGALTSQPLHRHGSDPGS
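U2OS cells transduced with wild-type KCNH2 virus are loaded with FluxOr dye for 45 min, and thallium flux is measured in kinetic reads before and after stimulation buffer. Rate constants are normalized to DMSO controls.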
KCNH2 3.1 inh: qHTS for Inhibitors of KCHN2 3.1: Mutant qHTS. activity change, % (tested at about 1.8 µM). U2OS KCNH2 3.1, thallium flux FluxOr; active compounds read low. Potassium voltage-gated channel subfamily H member 2, brain isoform KCNH2 3.1 (human). actives 0.95% (n = 340,000);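 active means maximum activity change below -70%; inconclusive means maximum activity change from -70% to -50%; inactive means maximum activity change above -50%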;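 further: thallium influx rate constant from kinetic fluorescence after stimulation buffer; on the % scale 0 is the no-effect control and ±100 the full control effect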
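We transduce U2OS cells with the mutant 3.1 virus, culture them overnight, load FluxOr with Red40 quencher for 45 min, then add stimulation buffer and read kinetically for 2 min to derive a normalized rate constant.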
* = called active by the depositor; i = inactive; ? = inconclusive; nt = not tested or not shown; ! = a repeat was not active; [ ] = remark or other dose. Rows were chosen to be rich in hits. Some 7.6% of all compounds tested hit in one or more screens of this group. Unless noted, the call rests on the fitted dose curve; in most records, active means well fitted curve in the direction sought with a large enough effect; inconclusive means small, poorly fitted or top-dose-only effect, or another doubt; inactive means no such curve, though single readings can be large; an effect the other way counts as inactive or inconclusive.

SMILES	KB-3-1 tox	SW480 rerep	KB-V1 cytotox	MCF10A rereplic	hERG WT inh	KCNH2 3.1 inh
COc1c(S(=O)(=O)NCCCn2ccnc2)ccc(Cl)c1Cl	i	?	i	11.6µM*	9.5	-2.8
COc1cccc(C(=O)NC2CC3CCCC(C2)N3Cc2ccc(F)cc2)c1 (centres undefined)	i	nt	i	nt	30.3	-24.8
COc1ccc(NC(=O)c2ccc(CN(c3cc(Cl)ccc3C)S(=O)(=O)c3ccccc3)cc2)cc1OC	i	5.3%	3.66µM*	16.3%	5.5	-8.8
CCOC(=O)c1[nH]c(C)c(CCC(=O)NCc2ccc(CC)cc2)c1C	i	nt	i	nt	nt	nt
CCOC(=O)/C(=C/c1ccc(OC(F)F)cc1)C1=Nn2c(nnc2-c2ccc(Cl)cc2)SC1	?	7.31µM*	?	3.66µM*	?	-83.4*
O=C(Nc1ccccc1N1CCN(C(=O)c2ccccc2)CC1)c1ccccc1Cl	i	-21.4%	?	1.1%	-1.3	-1.4
O=C(/C=C/c1ccc(Cl)c([N+](=O)[O-])c1)Nc1ccc(NC(=O)c2ccco2)cc1	i	3.7%	i	15.4%	-36.5	-119.4*
COc1cc(CNc2ccc(N3CCN(C(C)=O)CC3)cc2)ccc1OCc1ccccc1	?	1.8%	7.31µM*	9.0%	5.8	-7.9
Cc1ccc(O)c(C(=O)c2cnc3c(c2)CN(C)C(=O)N3)c1	?	?	7.94µM*	?	-10.1	-2.4
CC(C)Oc1ccc(C(=O)OCC(=O)NC2CCCCCC2)cc1	i	-14.3%	i	-3.0%	-15.4	-3.4
CCOc1ccc(NC(=NCc2ccc3c(c2)OCO3)SC2CC(=O)N(c3ccc(OCC)cc3)C2=O)cc1 (centres undefined)	i	15.9%	?	20.6µM*	0.4	2.4
CN(CC(=O)Nc1ccc(S(=O)(=O)N2CCCC2)cc1)Cc1ccc(Cl)cc1Cl	i	nt	13µM*	9.1%	-2.9	-9.5
O=C(CCC(=O)N1CCOc2ccccc21)NCc1cccs1	i	nt	?	nt	nt	nt
N#Cc1c(NC(=O)CSc2ccccn2)oc(-c2ccccc2)c1-c1ccccc1	i	10.4%	i	20.6µM*	2.2	-0.7
O=C(NCc1ccccc1C(F)(F)F)C1CC(c2cccc(F)c2)=NO1 (centres undefined)	i	-8.2%[9.22 µM]	i	-0.6%	11.2	-9.8
O=C(Cc1cc(C(F)(F)F)cc(C(F)(F)F)c1)Nc1c(-c2ccccc2)[nH][nH]c1=O	i	nt	i	nt	nt	nt
COc1cccc(NC(=O)CSc2nnc(NC(=O)C3CC3)s2)c1	i	-1.1%	i	-15.2%	3.5	12.0
CC(C)(Oc1ccc(Cl)cc1)C(=O)NCC1CCCO1 (centres undefined)	i	-2.0%	i	14.6%	-3.1	9.3
COc1cc2c(cc1OC)C(c1ccc(-c3cc(Cl)ccc3Cl)o1)=NCC2	?	16.4µM*	5.17µM*	?	4.7	-24.1
Nc1ccc(SCC(=O)Nc2cccc([N+](=O)[O-])c2)cc1	i	-1.8%	i	2.0%	-5.0	-4.2
COCCOC(=O)C1=C(C)NC(=O)NC1c1cn(-c2ccccc2)nc1-c1cccs1 (centres undefined)	i	3.7%	i	-2.5%	8.9	7.2
CCN1CCN(c2ccc(NC(=O)COc3ccccc3Cl)cc2)CC1	i	-5.4%	i	?	11.4	12.3
O=C1CCCC2=C1C1(CCOCC1)N=C(Nc1nc3ccccc3o1)N2	i	nt	i	nt	nt	nt
Cn1cccc1C(=O)Nc1ccc(Cl)c(S(=O)(=O)N2CCCCC2)c1	?	0.8%	20.6µM*	1.8%	-1.3	-4.7
O=C(CN1C(=O)CCSc2ccccc21)Nc1ccc2c(c1)OCCO2	i	-3.5%	13µM*	-6.4%	24.1	2.8
SMILES	KB-3-1 tox	SW480 rerep	KB-V1 cytotox	MCF10A rereplic	hERG WT inh	KCNH2 3.1 inh
CCOc1ccc2nc(N3CCC(C(=O)N4CCN(C(=O)c5ccco5)CC4)CC3)sc2c1	i	1.3%	i	-0.4%	-34.6	-76.6*
CC(C)C[C@H](NC(=O)c1nc[nH]c1C(=O)N1CCN(c2ccccc2)CC1)C(=O)OCc1ccccc1	i	1.2%[9.22 µM]	i	11.6µM*	-1.0	-78.0*
Cc1cc(C)n(CC(O)Cn2c3ccc(Cl)cc3c3cc(Cl)ccc32)c(=O)n1 (centres undefined)	i	3.7%	16.4µM*	2.4%	12.5	-0.2
CSc1ccc(/C=C/C(=O)c2ccc(O)cc2)cc1	?	21.4%	?	?	2.3	3.1
NCCCCC(NC(=O)C1CCCN1C(=O)C1CSSCC(N)C(=O)NC(Cc2ccc(O)cc2)C(=O)NC(Cc2ccccc2)C(=O)NC(CCC(N)=O)C(=O)NC(CC(N)=O)C(=O)N1)C(=O)NCC(N)=O (centres undefined)	nt	-9.9%	nt	1.2%	nt	nt
Brc1ccc(-c2nnc3sc(CN4CCCCC4)cn23)cc1	i	nt	i	nt	nt	nt
CNC(=S)N(C)/N=C1/C(=O)N(Cc2c(Cl)cccc2Cl)c2ccccc21	i	?	?	18.4µM*	-1.1	-30.7
O=S(=O)(NCCN1CCOCC1)c1ccc2ccccc2c1	i	?	i	36.9%	1.3	-16.4
CC(=O)Nc1ccc(C(=O)OCC(=O)NCc2ccccc2)cc1	?	?	i	?	0.3	3.5
O=c1[nH]cnc2cc(-c3ccccc3)sc12	16.4µM*	-4.6%	6.51µM*	5.4%	-2.8	-6.3
CCC(C)[C@H](NC(=O)N1CC(=O)Nc2ccccc21)C(=O)N[C@@H](Cc1c[nH]c2ccccc12)C(=O)O (some centres undefined)	i	0.0%	?	-24.7%	-3.1	-20.5
COc1ccc(/C=C/C(=O)N2CCCc3ccccc32)cc1	i	?	13µM*	?	-3.3	-30.8
O=[N+]([O-])c1cccnc1S(=O)(=O)c1ccccc1	?	9.2µM*	?	2.91µM*	-0.9	-2.2
COC(=O)c1ccc(N2CCC(C)CC2)c(N)c1	i	?	?	20.6µM*	2.1	1.4
